Screening results: PubChem BioAssay, several laboratories
This is a sample that favours compounds with a hit; in the whole collection about 1.3% have one here.
GRK2 inh – human GRK2 inhibition via aptamer displacement; 330,000 tested, 0.59% active; inhibition of aptamer binding, % at 10 µM; bead flow cytometry, FAM-aptamer displacement from GRK2; P25098;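 active = inhibition of aptamer binding above 40%, roughly 3 SD of noise, on plates passing a quality check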;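 note: median bead fluorescence of bound FAM aptamer so fluorescent compounds give negative values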
Bfl-1 A1 inh – inhibitors of the anti-apoptotic protein A1, read as caspase activation; AID 2462; MEF A1-2A-BIM cells, Caspase-Glo 3/7 luminescence, 3 h; percent of clofoctol response, vehicle zero; caspase activation, % (concentration not given with the values); 330,000 tested, 0.066% active;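 active = over half of replicate activation scores above 10%, or exactly half above 10 with the replicate mean above 10; inconclusive = replicate mean below 10 yet half the replicates above 10; inactive = over half of replicates below 10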
VLA-4 inh – inhibition in a human VLA-4 binding assay. P13612. VLA-4 expressing cells, ligand binding flow cytometry. inhibition, % (about 7 µM as worked out from the volumes in the protocol). 330,000 tested, 0.2% active. AID 2557; in the data active = inhibition above about 50%
NTR1 ag – NTR1 (human) agonism. P30989. NTR1-U2OS beta-arrestin-GFP spot imaging, agonist mode. activation, % at 20 µM. 330,000 tested, 0.17% active. AID 493036;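 active = activation at or above 40% of the spot to cytoplasm intensity ratio, with at least 20 cells analyzed; inconclusive = wells under 20 cells, flagged as cytotoxic or low count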;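 note: 0% = DMSO without peptide and 100% = 100 nM NTR1 peptide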
Beta2AR agonist – activates human beta-2 adrenergic receptor causing internalization; P07550; Am2.2-beta2AR cells, FAP receptor internalization, flow cytometry; response, % (test concentration not listed); 340,000 tested, 0.43% active; AID 504454;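 active = response above a set limit, near 3 SD of response in nonfluorescent compounds, cut at about 42% in these data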
Target sequence (P07550 whole entry, looked up): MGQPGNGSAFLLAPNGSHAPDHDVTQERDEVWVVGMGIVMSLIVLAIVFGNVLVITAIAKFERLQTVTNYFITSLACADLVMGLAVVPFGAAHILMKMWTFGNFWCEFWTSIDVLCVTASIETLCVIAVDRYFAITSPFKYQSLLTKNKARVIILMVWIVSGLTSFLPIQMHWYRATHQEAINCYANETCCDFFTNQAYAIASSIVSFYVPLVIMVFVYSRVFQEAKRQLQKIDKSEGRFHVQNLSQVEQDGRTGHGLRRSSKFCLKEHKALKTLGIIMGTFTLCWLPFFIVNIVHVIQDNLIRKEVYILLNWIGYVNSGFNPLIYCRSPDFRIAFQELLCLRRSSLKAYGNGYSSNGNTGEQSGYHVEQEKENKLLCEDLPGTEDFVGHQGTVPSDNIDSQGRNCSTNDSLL
VLA-4 allo CP – confirmation of allosteric modulators of human VLA-4 integrin; AID 2813; U937 cells, HUTS-21 LIBS mAb binding, flow cytometry; LDV ligand present at threefold Kd; 1,300 tested, 2% active; inhibition, % at 6.7 µM; shares compounds with VLA-4 inh; in the data active = inhibition above about 40%;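 note: 0% = ligand without compound and 100% = no ligand background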
* = called active by the depositor; ? = inconclusive; . = no result shown; ! = not active in a repeat.

SMILES	GRK2 inh	Bfl-1 A1 inh	VLA-4 inh	NTR1 ag	Beta2AR agonist	VLA-4 allo CP
Nc1nccnc1C(=O)OCC(=O)NNC(=O)c1ccccc1	3	2	19	-1	-4	.
COC(=O)CC1C(=O)NCCN1C(=S)Nc1ccccc1Cl (stereo unspecified)	1	1	53*	1	2	2
O=C(OCC(=O)N1CCOCC1)c1ccc[nH]c1=O	1	0	52*	-2	-2	2
CCC(C)N(C(=O)CSc1nnc(COc2ccccc2F)n1N)C1CCS(=O)(=O)C1 (stereo unspecified)	0	0	9	-1	12	.
Cc1cc(Br)c(Oc2cc(NN3CCCCC3)c([N+](=O)[O-])cc2[N+](=O)[O-])c(Br)c1	.	.	.	.	8	.
CCS(=O)(=O)c1ccc(N)cc1	0	0	58*	2	-7	7
NS(=O)(=O)c1ccc(NC(=O)CSc2nc3ccccc3nc2N2CCOCC2)cc1	0	0	-12	3	-22	.
COc1ccc([C@@H]2CC=C(C(=O)O)[C@H](c3ccccc3)N2S(=O)(=O)c2ccc(C)cc2)cc1OC	1	1	22	4	0	.
Cc1nn(Cc2ccc(Cl)cc2)c(C)c1NC(=O)CSc1nc2c(c(C(F)(F)F)n1)CCc1ccccc1-2	0	0	1	6	3	.
Cc1ccnc(NC(=O)C2CCN(S(=O)(=O)c3ccc(C)c(C)c3)CC2)c1	2	0	10	0	1	.
COc1cccc(CNC(=O)c2cc(S(=O)(=O)N3CCCC3)cn2C)c1	1	1	7	-2	0	.
CCCOc1ccc(C(=O)CCC(=O)NNC(=O)c2cccs2)cc1	0	0	-4	1	-9	.
CCOc1ccc(NC(=O)c2ccccc2NC(=O)c2cccnc2)cc1	3	0	5	0	4	.
CC(C)NC(=O)Cn1cc(C(=O)C(=O)N2CCOCC2)c2ccccc21	0	0	4	0	-5	7
Cc1ccc(S(=O)(=O)N2CCN(C(=O)C3CCN(C(=O)c4ccc(F)cc4)CC3)CC2)c(C)c1	0	-1	1	1	-2	.
O=C(O)C(c1ccccc1)N1C(=O)/C(=C\c2ccc(-c3ccc(Br)cc3)o2)SC1=S (stereo unspecified)	.	.	.	-3	-108	.
COc1ccc(-c2cc(C3CCN(c4ccc(C(C)=O)cc4[N+](=O)[O-])CC3)[nH]n2)cc1	1	0	59*	4	5	16
O=C(Nc1cccc(-c2nc3ccccc3s2)c1)c1cc(=O)c2ccccc2o1	3	0	-16	8	11	.
Cc1ccc(S(=O)(=O)N(C)C)cc1NC(=O)COC(=O)CN1C(=O)c2ccccc2C1=O	3	0	-5	-1	2	.
COc1cccc(C2NC(=O)N(CCCC(=O)O)C(C)=C2C(=O)OCc2ccccc2)c1 (stereo unspecified)	1	0	-8	2	.	.
CCN(Cc1ccccc1)c1c(C(=O)O)cnc2c1cnn2C	3	0	-1	0	-6	.
CC(=O)N[C@H](Cc1c[nH]c2ccccc12)C(=O)O	1	0	50*	4	-6	2
CSc1nc2nc(-c3ccccc3)cc(=O)n2[nH]1	0	1	93*	1	1	5
NS(=O)(=O)c1cccc(NC(=O)CCN2C(=O)C3CCCCC3C2=O)c1 (stereo unspecified)	0	0	53*	0	-7	-5
COc1ccc(CCC(=O)NC(C)c2ccccc2)cc1OC (stereo unspecified)	0	1	12	0	2	.
SMILES	GRK2 inh	Bfl-1 A1 inh	VLA-4 inh	NTR1 ag	Beta2AR agonist	VLA-4 allo CP
CN(C)CCOc1ccc(-c2c(-c3ccccc3)sc3ccccc23)cc1	0	0	70*	1	10	30
Cc1cc(C)nc(NS(=O)(=O)c2ccc(NC(=O)c3ccco3)cc2)n1	0	0	5	-1	-6	.
COc1ccc2c(c1)c(=O)oc1cc(OCC(=O)N3CCCC(C)C3)ccc12 (stereo unspecified)	5	0	27	1	0	.
CCN(CC(=O)Nc1ccccc1C(F)(F)F)C(=O)c1ccc2[nH]c3c(c2c1)CC(C)CC3 (stereo unspecified)	0	0	4	11	3	.
N#CC(C#N)=C1C=CC=CN1/C(=C\c1ccco1)C(=O)c1ccc(-c2ccccc2)cc1	0	1	50*	.	18	12
COc1ccc(CNC(=O)CCSCc2cccc(F)c2)cc1	0	1	13	0	2	.
COc1cc2c(cc1OC)[C@@H](NC(=O)C(C)C)[C@H](OCc1ccccc1)C2	0	.	.	-1	6	.
CC(C)c1ccc(NC(=O)C(c2ccccc2)N2CC(=O)Nc3ccccc32)cc1 (stereo unspecified)	2	-1	72*	22	1	3
Cc1onc(-c2ccccc2)c1C(=O)OCC(=O)NC(=O)c1ccccc1	1	0	1	-1	-2	.
Cc1cccc(N(Cc2ccccc2)C(=O)CN2C(=O)NC3(CCCC3)C2=O)c1	0	0	3	-1	-5	.
C#CC1CN(Cc2ccccc2)CC(C#C)N1C (stereo unspecified)	2	0	62*	1	-6	3
O=C(CSCc1cccc(Br)c1)N=Nc1c(O)[nH]c2ccccc12	3	1	57*	5	8	-15
COc1ccccc1N1CCN(C(=O)c2ccc3[nH]c(C)c(C)c3c2)CC1	1	-1	50*	3	20	26
COCCCN(CC(=O)NCc1ccccc1)S(=O)(=O)c1ccc(C)cc1	3	0	13	0	0	4
Nc1ncnc2nc[nH]c12	1	2	58*!	-1	4	-9
O=C(NCC1CCCO1)c1ccc(N2C(=O)C3CCCCC3C2=O)cc1 (stereo unspecified)	1	0	3	-1	10	.
CC1CCN(C(=O)CSc2nnc(Cc3cc(=O)[nH]c(=O)[nH]3)n2-c2ccc(Cl)cc2)CC1	0	1	-59	0	-2	11
Cc1c(Cl)sn(-c2ccc(Cl)cc2)c1=O	.	.	.	1	49*	.
COc1ccc([N+](=O)[O-])cc1NCC(=O)Nc1cccc(S(=O)(=O)N2CCCC2)c1	.	.	.	1	5	.
Cc1ccc(C(=O)N2CCCc3ccccc32)c(F)c1F	2	0	5	0	3	.
COc1ccc(NC(=O)C2CCN(C(=O)c3ccccc3)CC2)c(OC)c1	2	0	33	2	-9	4
O=C(NC1CCN(Cc2ccc(Cl)c(Cl)c2)CC1)c1ccccc1	0	0	0	0	-2	.
Cc1ccc(CNC(=O)C2CCCCN2S(=O)(=O)c2ccccc2)cc1 (stereo unspecified)	1	1	55*	0	-1	16
O=[N+]([O-])c1ccccc1Oc1ncccc1[N+](=O)[O-]	4	0	72*	0	7	10
